# Screening results deposited in PubChem BioAssay by National Center for Advancing Translational Sciences (NCATS).
# An excerpt weighted towards active compounds, which were near 9.9% of everything screened.
# Tau fluor counter – counter-screen for tau fibril formation inhibitors; Potency, µM (highest dose often 57.7 µM), inactives show at the top dose activity change, negative = decrease; 280,000 compounds, 0.93% hits; tau K18 P301L Alexa594 fluorescence, heparin fibrillization; AID 1463; note: nearly all actives have a fitted effect of over 55% in size
#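 Human K18 P301L tau (15 uM unlabeled plus 0.24 uM Alexa 594-labeled, final) in 100 mM sodium acetate pH 7 was mixed with compound and 20 uM heparin and incubated 6 hr at 37 C.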
# Tau ThT inhib – tau fibrillization inhibition (ThT binding); recombinant tau K18 P301L, heparin-induced fibrillization, ThT fluorescence; AID 1460; 270,000 compounds, 2.1% hits; P10636; Potency, µM (titrated, usually from 57.4 µM), for the others: at the highest dose activity, negative = inhibition, actives largely listed as inhibitors; note: nearly all actives have a fitted effect of over 55% in size
# Target sequence (P10636 561-689 P618L limits assumed): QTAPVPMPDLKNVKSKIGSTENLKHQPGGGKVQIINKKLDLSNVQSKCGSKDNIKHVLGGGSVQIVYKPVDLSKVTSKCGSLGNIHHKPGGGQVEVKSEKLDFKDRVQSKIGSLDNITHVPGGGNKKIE
#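 Using a mix of unlabeled (15 uM) and Alexa 594-labeled (0.24 uM) tau K18 P301L, heparin-triggered fibrillization over 6 hr at 37 C was scored by ThT fluorescence.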
# HPGD inh – blocks human HPGD enzyme activity; P15428; purified HPGD, NADH fluorescence kinetic, PGE2 substrate; Potency, µM, without a hit: top-dose activity change, negative = inhibition, usual class: inhibitors; 150,000 compounds, 4.3% hits; active = well fitted inhibition curve with a large enough effect, not every such curve was filed as active; inconclusive = small, poorly fitted or top-dose-only effect, or another doubt; inactive = no such curve, though single readings can be large or run the other way
#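 NADH formation kinetics: reaction with 30 uM PGE2 and 1 mM NAD+ (final), 20 nM enzyme, Tris-HCl pH 8 with Tween 20, after 15 min compound preincubation at room temperature. Fluorescence change, last versus first of five reads.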
# ALDH1A1 inh – inhibitors of human aldehyde dehydrogenase 1A1. Potency, µM (titrated, usually from 75.3 µM), inactives show at the top dose activity, negative = inhibition, hits mostly inhibitors. Purified ALDH1A1, NADH fluorescence, propionaldehyde substrate. 220,000 compounds, 7.3% hits. AID 1030. P00352; active = well fitted inhibition curve with a large enough effect, not every such curve was filed as active; inconclusive = small, poorly fitted or top-dose-only effect, or another doubt; inactive = no such curve, though single readings can be large or run the other way;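 note: plate controls were no enzyme wells and a reference inhibitor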
# KDM4E inh – JMJD2E (human) inhibition; JMJD2E catalytic domain, FDH-coupled NADH fluorescence (FDH is formaldehyde dehydrogenase); Potency, µM (titrated, usually from 57.1 µM), inactives show top-dose activity change, negative = inhibition, usual class: inhibitors; 230,000 compounds, 1.6% hits; AID 2147; active = well fitted inhibition curve with a large enough effect, not every such curve was filed as active; inconclusive = small, poorly fitted or top-dose-only effect, or another doubt; inactive = no such curve, though single readings can be large or run the other way;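 note: 0% = wells with enzyme and -100% = buffer wells without enzyme; nearly all actives have a fitted effect of over 50% in size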
# Target sequence (B2RXH2 1-337 limits assumed): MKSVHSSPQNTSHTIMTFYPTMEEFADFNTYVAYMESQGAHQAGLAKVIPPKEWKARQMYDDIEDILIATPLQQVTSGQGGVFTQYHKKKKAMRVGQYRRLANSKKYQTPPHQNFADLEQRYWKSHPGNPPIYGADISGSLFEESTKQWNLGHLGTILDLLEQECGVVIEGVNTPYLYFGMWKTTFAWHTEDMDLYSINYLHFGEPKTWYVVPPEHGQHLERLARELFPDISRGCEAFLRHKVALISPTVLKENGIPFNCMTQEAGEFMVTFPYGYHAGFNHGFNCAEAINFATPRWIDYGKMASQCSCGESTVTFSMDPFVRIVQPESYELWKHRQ
# Tau FP inhib – inhibitors of human tau fibril formation | K18 P301L tau heparin fibrillization, Alexa594 FP, 6 h | P10636 | Potency, µM (doses to about 57.7 µM), for the others: at the top dose activity, negative = inhibition, usual class: inhibitors | 280,000 compounds, 0.39% hits; note: nearly all actives have a fitted effect of over 55% in size
#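 K18 P301L tau (15 uM unlabeled/0.24 uM Alexa 594-labeled, final) + compound + heparin 20 uM final; 100 mM NaOAc pH 7; 6 hr 37 C; ThT 30 uM final added, 1 hr RT; FP ex 555/em 632 nm.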
# * = called active by the depositor; ? = inconclusive; / = not tested or not shown; ! = not confirmed by another sample; [ ] = remark or other dose. Unless noted, calls come from the whole dose curve; as a rule, active = well fitted curve in the direction sought with a large enough effect; inconclusive = small, poorly fitted or top-dose-only effect, or another doubt; inactive = no such curve, though single readings can be large; an effect the other way counts as inactive or inconclusive. Unless noted, % is set by controls: 0 for no effect and ±100 for the full control effect; potency is the fitted concentration of half-maximal effect.
SMILES,Tau fluor counter,Tau ThT inhib,HPGD inh,ALDH1A1 inh,KDM4E inh,Tau FP inhib
CN1C(=O)/C(=C\c2ccc(N3CCCCCC3)cc2)C(=O)NC1=S,-14%,?,/,0.071µM*,-21%,1%
CC(C)CON=O,/,/,-1%,32µM*,/,/
CN(C)CCC=C1c2ccccc2CCc2ccccc21,-9%,?,-1%,18µM*!,?,-2%
CCOC(=O)c1ccc(NC(=O)c2cccn(Cc3ccc(C)cc3)c2=O)cc1,-4%,-8%,/,/,/,-13%
CC(C)C(=O)CP(=O)(O)O,/,/,-10%,-6%[13.5 µM],/,/
CC(C)(OO)c1ccccc1,/,/,-2%,?,/,/
CCc1cccc(NC(=O)Cn2c(=O)oc3cc(S(=O)(=O)N4CCOCC4)ccc32)c1,-22%,-6%,-16%,?,-10%,-2%
C[C@]12CC[C@@H]3c4ccc(O)cc4CC[C@H]3[C@@H]1C[C@@H](O)[C@@H]2O[C@@H]1O[C@H](C(=O)O)[C@@H](O)[C@H](O)[C@H]1O,-8%,-15%,-9%,-4%,22µM*,9%
COc1ccc(/C=C/C(=O)Nc2ccc(C)cc2)cc1,-22%,12%,/,/,/,?
Cc1cc(N2CCOCC2)ccc1/C=C1\C(=O)NC(=O)N(c2ccccc2)C1=O,-14%,?,/,?,-25%,?
CCOP(=O)(NC(C)C)Oc1ccc(SC)c(C)c1 (configuration not stated),/,/,5.6µM*,?,/,/
Oc1ccc2c3c1O[C@H]1c4[nH]c5ccccc5c4C[C@]4(O)[C@H](C2)N(CC2CC2)CC[C@@]314,-16%,-15%,-7%,-4%,9%,-7%
Cc1cccc(N2C(=O)NC(=O)/C(=C\C=C\c3ccco3)C2=O)c1,-5%,10µM*,/,/,-12%,?
NC(N)=Nc1ccc2[nH]c3c(c2c1)C[C@]1(O)[C@@H]2Cc4ccc(O)c5c4[C@]1(CCN2CC1CC1)[C@@H]3O5,-13%,-9%,-14%,25µM*,?,-6%
Cc1ccc(/C=C2/C(=O)NC(=O)N(Cc3ccc(F)cc3)C2=O)o1,-3%,/,/,/,-2%,-1%
CCCCC/C=C\C/C=C\C/C=C\C/C=C\CCCC(=O)NCC(=O)O,-2%,?,28µM*!,5%,22µM*!,0%
NC(Cn1ccc(=O)c(O)c1)C(=O)O (configuration not stated),0%,-1%,-6%,8%,?,-4%
O=C(Cc1cc(=O)[nH][nH]1)N/N=C/c1cccc2ccccc12,?,3.2µM*,/,15%,-25%,?
NC(=O)CNC(=O)[C@H](Cc1ccccc1)NC(=O)[C@H](CCCN=C(N)N)NC(=O)[C@@H](N)Cc1ccc(O)cc1,-2%,5%,/,5%,/,-1%
CCC1CN2CCC1CC2C(Oc1cc2ccccc2c2ccccc12)c1ccnc2ccc(O)cc12 (configuration not stated),-6%[11.6 µM],?,/,-3%[13.5 µM],/,-7%[11.6 µM]
CCn1nc(-c2ccccc2)nc2c(=O)n(C)c(=O)nc1-2,-10%,16µM*,-14%,?,28µM*,?
Oc1cc2c(cc1O)[C@H]1c3ccccc3CNC1CC2 (some centres not stated),?,?,6.3µM*,?,20µM*,-16%
C=C(C)[C@H]1CN[C@H](C(=O)O)[C@@H]1CC(=O)O,-5%,-4%,9%,-4%,-8%,-6%
Cn1cc(C(=O)Cc2ccccc2)c2ccccc21,-8%,-5%,-5%,-14%,7%,-7%
CC(C)[C@@H](C)/C=C\[C@@H](C)[C@@H]1CC[C@H]2C3=CC=C4C[C@@H](O)CC[C@]4(C)[C@H]3CC[C@]21C,/,/,-4%,-8%[13.5 µM],/,/
SMILES,Tau fluor counter,Tau ThT inhib,HPGD inh,ALDH1A1 inh,KDM4E inh,Tau FP inhib
Nc1ccc([As](=O)(O)O)cc1,-14%,-12%,1%,5%,13µM*,-7%
COP(=S)(OC)SCn1nnc2ccccc2c1=O,/,/,28µM*,13µM*,?,/
CN1C(=O)C(=Cc2sc(=O)n(-c3ccccc3)c2N(C)C)C(=O)N(C)C1=O,-8%,?,/,/,-4%,-14%
Cn1c(O)c(C(=O)c2ccccc2)c(=O)n(C)c1=O,-15%,?,-4%,-6%,-1%,?
CC(C)(C)N1C(=O)NC(=O)/C(=C\c2ccc3c(c2)CCN3CCCCl)C1=O,?,/,/,/,?,-27%
COc1ccc2[nH]cc(CCN)c2c1,0%,?,-4%,4%,0%,4%
N=C1/C(=C/c2ccc(OC(=O)c3ccco3)cc2)C(=O)N=C2SC=CN12,-14%,?,/,?,14µM*,2%
C[C@@H]1O[C@@H](O[C@H]2C[C@@H](O)[C@]3(CO)[C@H]4[C@H](O)C[C@]5(C)[C@@H]([C@@H]6COC(=O)C6)CC[C@]5(O)[C@@H]4CC[C@]3(O)C2)[C@H](O)[C@H](O)[C@H]1O,-20%,-7%,-7%,12%,4%,-9%
N#CC(C#N)=NNc1ccc(S(N)(=O)=O)cc1,-27%,10µM*,/,/,-8%,-9%
COc1c(C)cc(C(=O)C2CCCN(Cc3ccccn3)C2)cc1C (configuration not stated),-2%,4%,/,32µM*,-24%,1%
Cc1cc(N2CCCCC2)ccc1C=C1C(=O)N(C)C(=S)N(C)C1=O,-21%,?,14µM*,32µM*,-19%,-11%
CC1Oc2cc3c(-c4c(O)cc(O)c5c(O)c6c(cc45)OC(C)C(C)C6=O)c(O)cc(O)c3c(O)c2C(=O)C1C (configuration not stated),13µM*[quencher],13µM*,/,?,20µM*,?
O=P(OCCCl)(OCCCl)OCCCl,/,/,-11%,28µM*,/,/
COc1ccc(C[C@@H](N)c2ccc(OC)cc2)cc1,/,/,2%,9%[13.5 µM],/,/
Oc1ccc(Cl)cc1Sc1cc(Cl)ccc1O,/,/,2.5µM*,?,/,/
CC(C)CC(N)C1(c2ccc(Cl)cc2)CCC1 (configuration not stated),-8%,-8%,-3%,0%,4%,1%
O=C1/C(=C\c2cc3c(cc2Cl)OCO3)N2CCC1CC2,2%,5%,28µM*,-10%,8%,5%
CCOP(=S)(OCC)Oc1ccc([N+](=O)[O-])cc1,/,/,-12%,16µM*,/,/
c1ccc(-c2ccccc2)cc1,/,/,-13%,?,/,/
Cc1ccc(N2C(=O)NC(=O)/C(=C\C=C\c3ccco3)C2=O)cc1,?,/,/,/,-19%,13µM*
CCCCC(=O)Cl,/,/,-8%,?,/,/
O=C1c2ccccc2C(Nc2ccc(S(=O)(=O)N3CCCCCC3)cc2)N1c1ccccn1 (configuration not stated),-19%,-10%,-7%,0.79µM*,0%,-17%
